Reference: ChEMBL document CHEMBL3988442, “University of Dundee, Small-Polar-MMV Screening Library” (2021)

How the values were obtained:
[1] = target: T1, Aspartate--tRNA(Asp/Asn) ligase (Mycobacterium tuberculosis (strain ATCC 25618 / H37Rv)) (UniProt P9WFW3); experiment: Assay for Asp RNA synthetase-1 from Mycobacterium tuberculosis; assay type: functional; set-up: scale not given: direction of the effect not stated beside the values; conditions: 30 µM; further: in the data most compounds retested in dose-response had high values
T1 sequence (whole entry): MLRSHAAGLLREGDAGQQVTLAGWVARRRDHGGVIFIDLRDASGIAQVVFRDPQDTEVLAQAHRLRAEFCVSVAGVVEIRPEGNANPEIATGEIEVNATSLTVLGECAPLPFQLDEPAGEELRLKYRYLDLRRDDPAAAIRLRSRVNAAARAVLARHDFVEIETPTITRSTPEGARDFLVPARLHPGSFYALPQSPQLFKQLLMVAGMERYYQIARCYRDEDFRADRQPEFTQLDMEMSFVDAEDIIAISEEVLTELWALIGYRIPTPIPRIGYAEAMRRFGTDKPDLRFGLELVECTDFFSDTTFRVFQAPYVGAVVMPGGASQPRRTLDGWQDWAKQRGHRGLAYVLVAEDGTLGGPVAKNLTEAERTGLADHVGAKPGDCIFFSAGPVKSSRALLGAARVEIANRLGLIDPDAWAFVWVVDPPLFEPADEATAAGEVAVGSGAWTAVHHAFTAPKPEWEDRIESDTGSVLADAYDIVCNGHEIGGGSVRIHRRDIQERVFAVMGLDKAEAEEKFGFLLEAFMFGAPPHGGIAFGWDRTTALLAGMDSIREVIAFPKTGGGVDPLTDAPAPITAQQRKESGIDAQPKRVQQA

[2] = target: Shiga toxin 2 (Escherichia coli O157:H7) (UniProt P09385+P09386); experiment: E. coli 0.157:H7 Shiga Toxin SOP - stx2 screening assay; assay type: functional; set-up: scale not given: direction of the effect not stated beside the values; conditions: 30 µM

Row | Structure (SMILES) | Percent Effect [1] | Percent Effect [2]
1 | CCC1=N[C@@]2(CC[C@@H]3CN(C(=O)NCc4ccccc4)C[C@@H]32)C(=O)N1 | 1.75% | 5.39%
2 | CCOC(=O)N1CCN(C(=O)c2ccc3ccn(C)c3c2)CC1 | -0.585% | 1.39%
3 | Cn1cccc1C(=O)Nc1cc(F)ccc1OCC1CCCO1 (stereo not given) | -6.53% | 22%
4 | Cc1nn(C)c(Cl)c1C1CCCN1CC(=O)NCc1ccccn1 (stereo not given) | -2.78% | -10.8%
5 | CCCc1n[nH]c(C2CN(C(=O)c3cc(F)ccc3OC)CCO2)n1 (stereo not given) | 0% | 29.8%
6 | Cc1ncccc1Oc1nccnc1C1CCN(C(C)C)CC1 | -4.09% | -1.37%
7 | CC(C1CC1)N(C(=O)NCCCn1nc2ccccn2c1=O)C1CC1 (stereo not given) | 1.26% | -15.6%
8 | CC(C)NC(=O)CC1COC2(CCN(Cc3ccccc3)CC2)C1 (stereo not given) | -2.02% | -36%
9 | CCN(CC)C(=O)Cn1ccc2cc(NC(=O)C3CC3)ccc21 | -1.5% | -4.48%
10 | COc1ccc(-n2ccc(C(=O)N3CCC(C(N)=O)C3)n2)cc1 (stereo not given) | 1.17% | 19.6%
11 | CC(NC(=O)NCCNc1cnccn1)c1cccs1 (stereo not given) | -0.971% | -34.6%
12 | COCCN1CCN(Cc2ccc(F)c(C)c2)[C@H]2CS(=O)(=O)C[C@H]21 | -3.12% | -5.44%
13 | Cc1nc(C)n(C2CCCN(C(=O)c3ccccc3C)C2)n1 (stereo not given) | 0.173% | 18.2%
14 | Cc1noc(Cl)c1CCC(=O)N1CCN(c2ncccn2)CC1 | -3.2% | 36%
15 | CC(=O)N1CCC(c2ccnc(Nc3cnccn3)n2)C1 (stereo not given) | 1.13% | -14.2%
16 | CCn1cc(Br)c(C(=O)NCc2cccnc2)n1 | 7.19% | -69.5%
17 | COCc1noc(C2(c3ccc(OC)cc3)CCOCC2)n1 | -1.75% | 1.38%
18 | CC1CCN(S(=O)(=O)c2cccn(CC(=O)N3CCOCC3)c2=O)CC1 | -4.3% | -33%
19 | Cn1cc(C(=O)N2C[C@@H]3COC[C@]3(COCc3cccnc3)C2)cn1 | -0.306% | -6.37%
20 | CN(C)S(=O)(=O)N1CCN(c2nccc(C(F)(F)F)n2)CC1 | -6.64% | -2.87%
21 | CN(CC1(O)CCCCC1)C1CCCN(Cc2noc(C3CC3)n2)C1 (stereo not given) | -2.39% | 23.8%
22 | O=C(c1csc(-c2cccs2)n1)N1CCCC1Cn1cccn1 (stereo not given) | 3.15% | 37.2%
23 | Cc1cnn(CC2CCCCN2Cc2nnc(C3CC3)n2C)c1 (stereo not given) | -3.3% | 1.19%
24 | O=C(Nc1ccnc(OC2CCOC2)c1)c1cc(F)ccc1F (stereo not given) | -4.18% | -63.1%
25 | C[C@@H]1CN(C(=O)c2cccs2)C[C@]12CCN(CCN(C)C)C2=O | -0.228% | -8.44%
